From PubChem BioAssay (EPA / NIEHS)
Several values for one entry are separate records, joined by “and”; a condition that tells them apart may be missing. Identical values can stand only once. Activity calls are given as the source filed them. Rule for the calls: active = hit-call score of the fitted dose curve at least 0.9, where 1 is the maximum; inactive = score below 0.9.

test: BSK_SAg_SRB: Viability Assessment in the BioMAP Diversity Plus: SAg Assay (AID 2283096); details: primary human HUVEC with PBMC;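 note: cells read one day after compound addition; hits may be either gain or loss of signal compared with DMSO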
Procedure: BSK_SAg is a cell-based, multiplexed-readout assay that uses umbilical vein endothelium and peripheral blood mononuclear cells, a human vascular primary cell co-culture, with measurements taken at 24 hours after chemical dosing in a 96-well plate.BSK_SAg_SRB is an assay component measured in the BSK_SAg assay. It measures protein content, a form of viability reporter, as detected with absorbance signals by Sulforhodamine staining technology.Data from the assay component BSK_SAg_SRB was analyzed into 1 assay endpoint. This assay endpoint, BSK_SAg_SRB, was analyzed with bidirectional fitting relative to DMSO as the negative control and baseline of activity. Using a type of viability reporter, gain or loss-of-signal activity can be used to understand changes in the signaling. Furthermore, this assay endpoint can be referred to as a primary readout, because this assay has produced multiple assay endpoints where this one serves a signaling function. To generalize the intended target to other relatable targets, this assay endpoint is annotated to the cell morphology intended target family, where the subfamily is cell conformation.
The levels of cell surface (or secreted, indicated by the prefix "s") biomarker endpoints were measured by ELISA. Overt cytotoxicity to cells in confluent adherent cultures (all systems other than the BT system) was assessed by measuring total protein levels using sulforhodamine B (SRB) staining in parallel cultures at the time of biomarker measurements, indicated as SRB endpoints. For proliferation assays for adherent cell types, individual cell types are cultured at sub-confluence and relative cell numbers quantified by SRB staining at time points optimized for each system (48 h: 3C and CASM3C systems; 72 h: BT and HDF3CGF systems; 96 h: SAg system). SRB was performed by staining cells with 0.1% SRB after fixation with 10% TCA and reading wells at 560 nm.Viability and proliferation of PBMC (T cells) was quantified by Alamar Blue reduction for the SAg and BT systems. For PBMC viability (referred to as PBMC Cytotoxicity within the assay endpoint names), cells were plated (75,000/well in a 96-well plate) and then chemical samples added for 1 h before addition of activators, SEB and TSST-1 (20 ng/mL final concentration each). Cells were incubated for 90 h. Then, Alamar Blue (20 uL/well) (Invitrogen, Cat DAL1100) was added for 6 h, and the plates were read with a fluorescence microplate reader at 546/580 nm (excitation/emission). For PBMC proliferation, cells were plated and activated as above but incubated for only 16 h prior to addition of Alamar Blue. Plates were read after 6 h.

SMILES	AC50	outcome
CCOC(=O)c1ccccc1C(=C1C=C(Br)C(=O)C(Br)=C1)c1cc(Br)c(O)c(Br)c1	21.1 µM (active) and 18.9 µM (active)	–
O=Nc1ccc(O)cc1	–	inactive
O=C(c1ccc(O)cc1)c1ccc(O)cc1O	–	inactive
c1ccc2c(c1)ccc1cc3c(ccc4ccccc43)cc12	–	inactive
O=C1CCCN1CCO	–	inactive
CO[Si](OC)(OC)c1ccccc1	–	inactive
C=CCOCC(O)CCl (stereo unspecified)	–	inactive
CN1C(=O)N(C)C(O)C1O (stereo unspecified)	–	inactive
CCCCC(CC)COCC1CO1 (stereo unspecified)	–	inactive
CCO[Si](C)(OCC)OCC	–	inactive
C#CC1(O)CC[C@H]2[C@@H]3CCC4=CCCC[C@@H]4[C@H]3CC[C@@]21C (stereo partly specified)	28 µM (active)	–
CCCCNc1ccc(NCCCC)c2c1C(=O)c1ccccc1C2=O	–	inactive
O=C(Cl)c1cc(C(=O)Cl)cc(C(=O)Cl)c1	30.7 µM (active)	–
CC1OC1C1CCC2(C)OC2C1 (stereo unspecified)	–	inactive
COCc1c(C(C)C)nc(C(C)C)c(/C=C/[C@@H](O)C[C@@H](O)CC(=O)O)c1-c1ccc(F)cc1	0.0355 µM (active)	–
C/C=C\C/C=C/CCCCCCCCOC(C)=O	–	inactive
CCCCC/C=C\C/C=C\CCCCCCCC(=O)OC	–	inactive
CCCCC(CC)COC(=O)c1ccccc1O (stereo unspecified)	–	inactive

SMILES	AC50	outcome
CC(C)(c1cc(Br)c(OCCO)c(Br)c1)c1cc(Br)c(OCCO)c(Br)c1	–	inactive
O=c1c2ccccc2oc2ccccc12	–	inactive
C=CCOc1c(Br)cc(Br)cc1Br	–	inactive
COc1ccc2nc(N)sc2c1	–	inactive
Nc1ccc(N)c(Cl)c1	27.7 µM (active)	–
c1ccc2c(c1)ccc1ncccc12	28.1 µM (active)	–
C=CC(=O)OCC(Br)CBr (stereo unspecified)	34.1 µM (active)	–
CCO[Si](CCCN=C=O)(OCC)OCC	–	inactive
O=C(Nc1ccccc1SSc1ccccc1NC(=O)c1ccccc1)c1ccccc1	–	inactive
CCCCCCCCCCCCCCCC[N+](C)(C)CC	1.69 µM (active)	–
CCOc1nc(F)cc2nc(S(=O)(=O)Nc3c(Cl)cccc3C(=O)OC)nn12	–	inactive
C=CC=CC=CCCCCC	–	inactive
CC(C)C(=O)C(C)C	–	inactive
c1ccc(-c2ccccn2)nc1	–	inactive
CCCCCCCCc1ccc(Nc2ccc(CCCCCCCC)cc2)cc1	–	inactive
C=C[Si](OC(C)=O)(OC(C)=O)OC(C)=O	–	inactive
S=C(NC1CCCCC1)NC1CCCCC1	–	inactive
N#[N+]c1ccc2c(S(=O)(=O)[O-])cccc2c1O	–	inactive
